Structures are written as SMILES. About 83,000 compounds went through this panel and 20% of them were active in at least one assay; those are over-represented in the sample as a whole.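 Growth was measured after 48 h exposure to one concentration of compound in 96-well plates. Values under 10 count as active.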 Unmarked numbers belong to inactive results. Active and inactive are the calls of the source.

From PubChem BioAssay (NCI) come the findings set out here.

Test systems include SR leukemia; RPMI-8226 leukemia; OVCAR-8 ovarian; OVCAR-4 ovarian; SK-OV-3 ovarian; IGROV1 ovarian; OVCAR-3 ovarian; HS 578T breast; NCI/ADR-RES ovarian; T-47D breast; BT-549 breast; MDA-MB-435 melanoma; SW-620 colon; HCT-116 colon; HCC-2998 colon; KM12 colon; MDA-MB-468 breast; OVCAR-5 ovarian; MCF7 breast.
Common to all, as to test: NCI-60 one-dose screen, 48 h (100 = growth as untreated, 0 = no growth, -100 = all killed)
Common to all, as to details: 10 µM unless noted

In the case of `COc1c(F)ccc(C(=O)Nc2ccc3nc(NC(=O)C4CCCN(S(=O)(=O)c5cccc(Br)c5)C4)sc3c2)c1F` (stereo unspecified), the growth is 55.9% in the experiment on SR leukemia; 51.7% with RPMI-8226 leukemia; 104% with OVCAR-8 ovarian; 73.6% in the experiment on OVCAR-4 ovarian; 112% in the experiment with SK-OV-3 ovarian; 86.8% in the experiment on IGROV1 ovarian. Besides, the growth in the experiment with OVCAR-3 ovarian was 106%; in the experiment on HS 578T breast, 56.6%; with NCI/ADR-RES ovarian it was 85.3%; with T-47D breast it was 60.9%; in the experiment with BT-549 breast, 74.5%; in the experiment on MDA-MB-435 melanoma it was 90.7%. The growth with SW-620 colon is 94.5%; with HCT-116 colon, 67.9%; in the experiment with HCC-2998 colon, 125%; in the experiment on KM12 colon it was 78.7%; in the experiment on MDA-MB-468 breast it was 98.1%.

Consider `O=C(N/N=C/c1ccc(-c2ccc(O)cc2)o1)c1[nH]c2ccc(Br)cc2c1-c1ccccc1`, for which the growth is -9.54% (active) in the experiment on SR leukemia; -9.92% (active) in the experiment on RPMI-8226 leukemia; -33.5% (active) in the experiment on OVCAR-8 ovarian; 1.22% (active) in the experiment with OVCAR-5 ovarian; 19.6% in the experiment on SK-OV-3 ovarian; -17.3% (active) in the experiment with IGROV1 ovarian. The growth is -41.1% (active) with OVCAR-3 ovarian; -12.1% (active) in the experiment on NCI/ADR-RES ovarian; 19% in the experiment with T-47D breast; -13.3% (active) with BT-549 breast; -14.7% (active) with MDA-MB-435 melanoma; -3.44% (active) with MCF7 breast. Also, the growth with HCT-116 colon is 4.35% (active); in the experiment on HCC-2998 colon, -23.6% (active); in the experiment on KM12 colon, 2.17% (active); in the experiment on MDA-MB-468 breast it was -16.6% (active).

Consider `C=C1CC[C@@H]2[C@]3(C)COC(c4cn[nH]c4-c4ccccc4)O[C@@H]3CC[C@@]2(C)[C@@H]1C/C=C1/C(=O)OCC1O` (stereo partly specified), for which the growth in the experiment on SR leukemia was -18.9% (active); with RPMI-8226 leukemia it was -28.6% (active); with OVCAR-8 ovarian, 33%; in the experiment on OVCAR-5 ovarian, 22.6%; in the experiment with SK-OV-3 ovarian it was 107%; with IGROV1 ovarian it was 30.6%. In addition, the growth in the experiment on OVCAR-3 ovarian is 34.7%; in the experiment with T-47D breast, 19.3%; in the experiment on BT-549 breast, 52.2%; in the experiment with MDA-MB-435 melanoma it was 1.5% (active); in the experiment on MCF7 breast, -28.3% (active); with HCT-116 colon it was -20.3% (active). Also, the growth was 16.9% with HCC-2998 colon and -11.3% (active) in the experiment with KM12 colon.

As to `C=C1CC[C@@H]2[C@]3(C)COC(c4cn[nH]c4-c4cccc(Cl)c4)O[C@@H]3CC[C@@]2(C)[C@@H]1C/C=C1/C(=O)OCC1O` (stereo partly specified), the growth with SR leukemia is 14.7%; with RPMI-8226 leukemia, -11.7% (active); in the experiment on OVCAR-8 ovarian, -23.3% (active); in the experiment with OVCAR-4 ovarian, 35.2%; in the experiment on SK-OV-3 ovarian, 49.6%; with IGROV1 ovarian, -44.1% (active). In addition, the growth with OVCAR-3 ovarian was -62% (active); in the experiment with HS 578T breast, 26.8%; in the experiment with NCI/ADR-RES ovarian, -56.4% (active); with T-47D breast, -2.68% (active); in the experiment with BT-549 breast, -92.4% (active); in the experiment with MDA-MB-435 melanoma it was -32.5% (active). Moreover, the growth with SW-620 colon is -57.6% (active); in the experiment with HCT-116 colon, -91.6% (active); with HCC-2998 colon, -91.2% (active); with KM12 colon, -25.2% (active); with MDA-MB-468 breast it was -84.3% (active).

For the molecule `O=C(c1ccccc1)c1ccc2nc(-c3cccc(Cl)c3)[nH]c2c1`, the growth was 117% in the experiment with SR leukemia; 114% in the experiment with RPMI-8226 leukemia; 103% in the experiment on OVCAR-8 ovarian; 114% with OVCAR-4 ovarian; 99.9% in the experiment on SK-OV-3 ovarian; 113% in the experiment with IGROV1 ovarian. Further, the growth with OVCAR-3 ovarian is 116%; in the experiment on HS 578T breast, 108%; in the experiment with NCI/ADR-RES ovarian, 104%; in the experiment with T-47D breast it was 98.6%; in the experiment on BT-549 breast, 105%; in the experiment with MDA-MB-435 melanoma it was 106%. In addition, the growth is 108% in the experiment with SW-620 colon; 105% with MCF7 breast; 103% in the experiment with HCT-116 colon; 110% in the experiment with HCC-2998 colon; 108% with KM12 colon; 105% with MDA-MB-468 breast.

Take `Cc1ccc(S(=O)(=O)c2nc(S(=O)(=O)c3ccc(C)cc3)c(Cl)s2)cc1`: the growth in the experiment on SR leukemia is 3.18% (active); with RPMI-8226 leukemia, -32.7% (active); with OVCAR-8 ovarian, 9.84% (active); with OVCAR-4 ovarian, -26.1% (active); with SK-OV-3 ovarian it was 133%; in the experiment on IGROV1 ovarian, 44.8%. For the same molecule, the growth is -87.5% (active) in the experiment on OVCAR-3 ovarian; 86.5% in the experiment on HS 578T breast; 29.5% in the experiment on NCI/ADR-RES ovarian; -24.6% (active) in the experiment with T-47D breast; 26.3% in the experiment with BT-549 breast; 50.5% in the experiment on MDA-MB-435 melanoma. The growth with SW-620 colon was -63.1% (active); in the experiment with MCF7 breast it was -57.1% (active); in the experiment with HCT-116 colon, -46.2% (active); with HCC-2998 colon, 58.8%; in the experiment with KM12 colon it was 23.9%; in the experiment on MDA-MB-468 breast, -78.8% (active).

For the molecule `CC(=O)OC[C@@]1(C)C2CC[C@]3(C)C(CC=C4C5CC(C)(C)CC[C@]5(C(=O)Nc5cccc(C)c5)CC[C@]43C)[C@@]2(C)C[C@@H](OC(C)=O)[C@@H]1OC(C)=O` (stereo partly specified), the growth in the experiment with SR leukemia is 30%; with RPMI-8226 leukemia, 15.9%; in the experiment on OVCAR-8 ovarian, 39.7%; in the experiment with OVCAR-4 ovarian, 38.6%; in the experiment on SK-OV-3 ovarian it was 59.7%; in the experiment on IGROV1 ovarian, 61.8%. Also, the growth with OVCAR-3 ovarian is 47.5%; with HS 578T breast, 77%; in the experiment on NCI/ADR-RES ovarian, 36.2%; in the experiment with T-47D breast, 24.3%; with BT-549 breast it was 47.4%; with MDA-MB-435 melanoma, 48.2%. The growth was 40.5% with SW-620 colon; 24.9% with MCF7 breast; 21.8% with HCT-116 colon; 49% in the experiment on HCC-2998 colon; 48.7% in the experiment on KM12 colon; 1.92% (active) in the experiment with MDA-MB-468 breast.

In the case of `Nc1nc(C(F)(F)F)cs1`, the growth in the experiment on SR leukemia was 101%; in the experiment with RPMI-8226 leukemia, 115%; in the experiment with OVCAR-8 ovarian it was 105%; with OVCAR-4 ovarian, 108%; with SK-OV-3 ovarian, 101%; in the experiment on IGROV1 ovarian, 107%. Besides, the growth is 108% in the experiment with OVCAR-3 ovarian; 109% with HS 578T breast; 104% in the experiment with NCI/ADR-RES ovarian; 99.4% with T-47D breast; 114% in the experiment on BT-549 breast; 100% in the experiment on MDA-MB-435 melanoma. Besides, the growth in the experiment with SW-620 colon was 104%; in the experiment with MCF7 breast it was 93.2%; in the experiment on HCT-116 colon, 111%; in the experiment on HCC-2998 colon, 105%; in the experiment on KM12 colon, 100%; with MDA-MB-468 breast it was 101%.
